Source: PubChem BioAssay (ICCB-Longwood Screening Facility, Harvard Medical School)
MenB inh = inhibitors of Mycobacterium tuberculosis MenB enzyme | inhibition, % (no concentration beside the values) | P9WNP5 | MenB enzyme assay, absorbance read-out | actives 0.43% (n = 100,000); in the data active = inhibition above about 21%, passing the limit was not always enough
Target sequence (P9WNP5 whole entry, looked up): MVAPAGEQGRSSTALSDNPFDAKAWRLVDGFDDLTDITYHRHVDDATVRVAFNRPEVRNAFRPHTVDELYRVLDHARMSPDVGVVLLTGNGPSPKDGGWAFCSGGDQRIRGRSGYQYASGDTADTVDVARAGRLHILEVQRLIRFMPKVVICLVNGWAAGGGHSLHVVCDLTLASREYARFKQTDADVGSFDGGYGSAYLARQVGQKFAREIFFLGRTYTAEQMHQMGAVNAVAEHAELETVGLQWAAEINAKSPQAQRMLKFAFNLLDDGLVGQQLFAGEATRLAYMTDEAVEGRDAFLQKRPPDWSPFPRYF
Polio RdRp inh = inhibitors of poliovirus RNA polymerase binding and polymerization; AID 588519; actives 0.66% (n = 150,000); % elongation, % (compound at 16.7 µg/mL); poliovirus polymerase elongation, fluorescence polarization; stronger effect = lower value; P03300; in the data active = % elongation below about 90%
AID504770 = E. coli YBA685 growth inhibition, screen for V. cholerae RctB inhibitors. E. coli YBA685 rctB-dependent plasmid, OD600 growth, 3 h; stronger effect = lower value. z-score (no concentration beside the values). actives 0.27% (n = 130,000). AID 504770; in the data active = z-score below about -2, passing the limit was not always enough
MbtI inh = blocks the Mycobacterium tuberculosis siderophore enzyme MbtI. P9WFX0. purified MbtI enzyme, fluorescence intensity read-out. inhibition, % (no concentration beside the values). actives 0.89% (n = 100,000). AID 493033; in the data active = inhibition mostly above about 56%, no sharp cut-off; inactive = mostly below about 77%
Active calls of the source: *. This is a sample that favours compounds with a hit; in the whole collection about 1.5% have one here.

CCC12CN(S(=O)(=O)c3ccccc3)CC(CC)(CN(S(=O)(=O)c3ccccc3)C1)C2=O was read as MenB inh 10, Polio RdRp inh 99, AID504770 1.1 and MbtI inh 17.
`COc1ccc([C@H]2NC(=O)C(=C=[N-])C(=O)[C@@H]2[n+]2ccccc2)cc1` gave MenB inh -16, Polio RdRp inh 37* and AID504770 0.45.
NC(=O)c1ccsc1NC(=O)Cc1ccc(S(=O)(=O)N2CCOCC2)s1 was read as MenB inh -11, Polio RdRp inh 112, AID504770 -5.4* and MbtI inh -7.
`COCCn1c(C)cc(/C=N/n2c(C)nc3ccccc3c2=O)c1C` gave MenB inh 2, Polio RdRp inh 104, AID504770 -0.3 and MbtI inh -2.
Cn1cc(C(O)C(F)(F)F)c2ccccc21 (stereo not given) was read as AID504770 0.25.
O=C(NC(=S)c1ccccc1)C1CC1 was read as MenB inh -38, Polio RdRp inh 91, AID504770 -0.45 and MbtI inh 74*.
For CN(C)C(=O)c1ccccc1NC(=O)c1ccco1 the results were MenB inh -18, Polio RdRp inh 106 and AID504770 0.85.
For Cc1c(-c2ccnc(N)n2)cnn1-c1ccccc1 the results were AID504770 -0.6.
For CCOC(=O)c1cccc(NC(=O)c2oc3c(c2C)-c2nn(CC)cc2CC3)c1 the results were Polio RdRp inh 64*.
For Cn1c(SCc2cnc(-c3ccccc3)s2)nnc1C1COc2ccccc2O1 (stereo not given) the results were MenB inh -8, Polio RdRp inh 102, AID504770 0.05 and MbtI inh -11.
For Ic1ccc(OCCCCn2ccnc2)cc1 the results were MenB inh -10, Polio RdRp inh 100, AID504770 -0.8 and MbtI inh 2.
`CSc1ccc(C=Nc2ccc(C)c(C)c2)cc1` gave MenB inh -6, Polio RdRp inh 104 and AID504770 0.45.
`CCOC(=O)CCSc1ncnc2sc3c(c12)CCC3` gave AID504770 0.75.
CN(C)c1ccc(NC(=O)Cn2c(SCc3ccccc3F)nc3cccnc32)cc1 was read as Polio RdRp inh 19*.
CN(C)c1ccc(NC(=O)c2ccccn2)cc1 was read as MenB inh -32, Polio RdRp inh 99, AID504770 0 and MbtI inh 11.
Screening O=C(/C=C/c1ccco1)C1C(=O)c2ccccc2C1=O returned MenB inh -72, Polio RdRp inh 105, AID504770 1.6 and MbtI inh 69*.
O=C(CC(Sc1ccc(Br)cc1)C(=O)O)c1ccc(Cl)cc1 (stereo not given) was read as MenB inh 26, Polio RdRp inh 85* and AID504770 -1.1.
CN(C)C(=S)NC(=O)c1ccccc1 was read as MenB inh -1, Polio RdRp inh 99, AID504770 -0.05 and MbtI inh 7.
`CCS(=O)(=O)N1CCN(S(=O)(=O)c2ccc(C)cc2)CC1` gave MenB inh -14, Polio RdRp inh 100, AID504770 -0.25 and MbtI inh -18.
Screening Cc1cc(C)c2c(=O)n(-c3ccccc3)[nH]c2n1 returned MenB inh -49, Polio RdRp inh 101, AID504770 0.2 and MbtI inh 52*.
Screening COc1ccc(CCNC(=O)CSc2nnc(C)s2)cc1OC returned MenB inh -4, Polio RdRp inh 102, AID504770 0.6 and MbtI inh -1.
Screening O=C(/C=C/c1ccccc1)ON1C(=O)CCC1=O returned MenB inh -14, Polio RdRp inh 35* and AID504770 0.65.
For CCOC(=O)c1ccc(NC(=O)CCS(=O)(=O)c2ccc(OC)cc2)cc1 the results were AID504770 0.95.
`CCCCN(CC)CCCNC(=O)c1cc2c(-c3ccc(OC)c(OC)c3)nn(C)c2s1` gave Polio RdRp inh 80*.
`O=C(OC1COC(c2ccc(Br)cc2)OC1)c1ccc(Br)cc1` (stereo not given) gave MenB inh -18, Polio RdRp inh 104, AID504770 0.05 and MbtI inh 10.
For CC(C)c1nc(=S)[nH][nH]1 the results were MenB inh -8, Polio RdRp inh 84*, AID504770 0.2 and MbtI inh 87*.
Screening Cc1ccc(-c2n[nH]c(CNC(=O)c3ccc(F)c(F)c3)n2)cc1 returned MenB inh -31, Polio RdRp inh 102, AID504770 -0.65 and MbtI inh -6.
Screening CCC1CCCCN1C(=O)Cn1c(=O)n(CCC(=O)NCc2ccc3c(c2)OCO3)c(=O)c2ccccc21 (stereo not given) returned MenB inh 12, Polio RdRp inh 100, AID504770 -0.55 and MbtI inh -4.
Screening Cc1ccc2nc(N=C(N)N)nc(C)c2c1 returned MenB inh 8, Polio RdRp inh 101, AID504770 0.65 and MbtI inh 26.
Screening Cc1ccc(-c2n[nH]c(=S)[nH]c2=O)cc1 returned MenB inh -26, Polio RdRp inh 107, AID504770 0.3 and MbtI inh 30.
`C=CCNc1cnn(Cc2ccccc2)c(=O)c1Cl` gave AID504770 1.4 and MbtI inh -2.
O=S1(=O)CCC(NC(=S)SCc2ccccc2)C1 (stereo not given) was read as AID504770 -3.8*.
